# Laboratory results taken from PubChem BioAssay (NCI).
# Where “and” joins values, the source holds several entries; their conditions need not be identical. Equal values may be shown once. Compounds without any hit were thinned out: in the full panel of roughly 83,000, 20% have a hit.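 A percent growth of 40 corresponds to 60% growth inhibition; 0 means no net growth; -100 means all cells died. Active threshold: below 10.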 Values without a mark were called inactive. Calls of active or inactive are those of the source.
# Tested on: T-47D breast
# Experiment: NCI-60 one-dose screen, 48 h (100 = growth as untreated, 0 = no growth, -100 = all killed)
# Details: 10 µM unless noted
# Protocol: Growth inhibition of the T-47D human tumor cell line is measured as a screen for anti-cancer activity. Cells are grown in 96 well plates and exposed to the test compound for 48 hours. Compounds are tested at a single concentration, which is 10^-5 M for most compounds. The reported endpoint is percent growth (GI% or GIPRCNT), where numbers from 0 - 100% represent growth inhibition, and numbers from -100% - 0 represent cell death. For example, a value of 40 represents 60% growth inhibition. A value of 0 means no net growth occurred over the course of the experiment. A value of -40 indicates 40% of cells at the beginning of the experiment died by the end of the experiment. A value of -100 means all cells are dead at the end of the experiment.
# NCI-60 Human Tumor Cell Lines Screen was performed using the standard one-dose NCI protocol, which is described in more detail at https://dtp.cancer.gov/discovery_development/nci-60/default.htm.
# Compounds with GIPRCNT values below 10 were considered active. Activity score was based on GIPRCNT using the following formula: […]
# Score is 0 for GIPRCNT values of 100 or above, 50 for GIPRCNT values of 0, and 100 for GIPRCNT values of -100.
row,Structure (SMILES),growth
1,C/C=C(/C(=O)NC(N)=O)C(C)C,99.1%
2,CN(C)c1ccc(C(=N)c2ccc(N(C)C)cc2)cc1,16.9% and 33.1%
3,O=c1[nH]nnc2cc(Cl)ccc12,106% and 98.4%
4,Cc1cc(NC(=O)NC(=O)c2ccccc2N(C)C)ccc1Oc1ncc(Br)cn1,36.2% and 52.2%
5,CCOC(C)=N,103%
6,O=[N+]([O-])c1ccc(N2CCN=N2)cc1,67.3%
7,CC1CCC(=O)N1c1ccc(N)cc1 (stereo not given),81.9%
8,C#CCOC(=O)C(N)CS (stereo not given),119%
9,COC(=O)c1cc(C(=O)OC)cc([N+](=O)[O-])c1,111%
10,OCCS,92.8%
11,COC(=O)c1ccccc1Cl,94%
12,CCOC(=O)C(N)Cc1cc(I)c(O)c(I)c1 (stereo not given),105% and 111%
13,O=S(=O)(O)c1ccc2cc(O)ccc2c1,102%
14,Nc1nc(-c2ccccn2)cc(-c2cc(-c3ccccn3)nc(N)n2)n1,109%
15,Cc1ccc(NC(=S)N/C=C(\c2ccccc2)S(=O)Cc2ccccc2)c(C)c1 (stereo not given),77.4%
16,Cc1ccc(S(=O)(=O)n2ccnc2)cc1,96.8%
17,CC(=O)Oc1ccc(C(c2ccc(OC(C)=O)cc2)c2ccccn2)cc1,-15.1% (active) and -18.5% (active)
18,CCOC(=O)c1ccncc1,95%
19,N#Cc1ccc(/C=C/C(=O)c2ccccc2)cc1,88.3% and 82.5%
20,CCc1ccc(OC(=O)CCl)cc1,100%

row,Structure (SMILES),growth
1,Cc1ccc(C(=O)c2ccc(C)cc2)cc1,90.7% and 94.9%
2,COC(=O)c1nc(N)nc(C(=O)OC)c1C(=O)c1ccc(F)cc1,105%
3,COc1cc(Cl)ccc1C,94.9%
4,COCCNC(C)=O,89.5%
5,Cc1cc(-c2ccc(N=Nc3c(C)nn(-c4ccc(S(=O)(=O)O)cc4)c3O)c(C)c2)ccc1N=Nc1ccc(O)c(C(=O)O)c1,99.7%
6,Cn1c(N)c(N=O)c(=O)n(C)c1=O,105% and 99.8%
7,O=C(NC(=O)c1ccc(F)c(Cl)c1)NC1CC1,91.8%
8,COc1cc(C2c3cc4c(cc3C(OC(=O)C[n+]3ccccc3)C3COC(=O)C23)OCO4)cc(OC)c1OC (stereo not given),94.8%
9,CCCC(=O)Oc1ccc2ccccc2c1,92.2%
10,C(#CCN1CCOCC1)CCCN1CCOCC1,105% and 101%
11,OC1CCCN(Cc2ccccc2)C1 (stereo not given),94.9%
12,Cn1c(-c2ccccc2)cc(=O)cc1-c1ccccc1,97.1%
13,O=C(O)c1cc(=O)[nH]c(=O)[nH]1,101% and 105%
14,Nc1[nH][nH]c(=O)c1N=Nc1ccccc1,113% and 102%
15,COc1ccc(-n2[nH]c3c(cnc4ccccc43)c2=O)cc1,88.3%
16,CCN(CC)C(CC(=O)c1ccccc1)C(=O)c1ccccc1 (stereo not given),77.8%
17,O=[N+]([O-])c1cccc(N=Cc2ccccc2)c1,103%
18,Cc1onc(-c2c(F)cccc2Cl)c1-c1ncc(-c2ccc(Cl)cc2)o1,73.9% and 35.8%
19,Cc1cnc(N)s1,90.2%
20,O=C1C2=C(Nc3cc(Cl)ccc3N2)OC1c1c[nH]c2ccc(COc3ccccc3)cc12 (stereo not given),68.4%
